High-throughput results from PubChem BioAssay.
Gli-Sufu antag: Gli-Sufu pathway antagonists, primary screen, luciferase luminescence, Sufu-KO-LIGHT cells, uHTS | Sufu-KO-LIGHT fibroblasts, Gli luciferase reporter luminescence | inhibition, % at 5 µM | AID 588413, 2011 | hit rate 0.74% among 340,000;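 active = inhibition above about 55%, limit read from the data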
697 NFkB inh: inhibitors of PMA/ionomycin-induced NF-kB reporter, 697 cells, primary screen, B-cell NF-kB inhibitor project, cell-based, luminescence, uHTS. 697 B-cell NF-kB luciferase reporter, 16 h. inhibition, % at 4 µM. hit rate 0.33% among 330,000. AID 435022, 2010; in the data active = inhibition above about 35%
aSyn UTR inh: MLPCN primary screen, SNCA 5' untranslated region; alpha-synuclein 5'UTR reporter, inhibitor activity; inhibition, % (tested at 7.5 µM); hit rate 0.82% among 300,000; AID 1813, 2009; in the data active = inhibition above about 60%; inconclusive = no clear call, values can overlap the other calls;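 also: H4 neuroglioblastoma cells stably carrying SNCA 5'UTR luciferase fusion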
CSC inhib: cancer stem cell viability inhibitors, primary screen, luminescence | cancer stem cell-like cells viability | inhibition, % at 7.5 µM | hit rate 1.1% among 300,000 | AID 2717, 2010; in the data active = inhibition above about 75%; inconclusive = no clear call, values can overlap the other calls; tested in HMLE shEcad cells
Mdm2-MdmX inh: inhibitors of human Mdm2-MdmX association, primary screen, cell-based, luminescence, split luciferase, SaOS-2, uHTS. Protein Mdm4 (Homo sapiens) + E3 ubiquitin-protein ligase Mdm2 (Homo sapiens), …. SaOS-2 split-luciferase Mdm2/MdmX complementation. inhibition, % at 8 µM. hit rate 3% among 330,000. AID 485346, 2010;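 active = inhibition of at least 50% at 8 µM in the primary screen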
Target sequence (O15151 whole entry, looked up): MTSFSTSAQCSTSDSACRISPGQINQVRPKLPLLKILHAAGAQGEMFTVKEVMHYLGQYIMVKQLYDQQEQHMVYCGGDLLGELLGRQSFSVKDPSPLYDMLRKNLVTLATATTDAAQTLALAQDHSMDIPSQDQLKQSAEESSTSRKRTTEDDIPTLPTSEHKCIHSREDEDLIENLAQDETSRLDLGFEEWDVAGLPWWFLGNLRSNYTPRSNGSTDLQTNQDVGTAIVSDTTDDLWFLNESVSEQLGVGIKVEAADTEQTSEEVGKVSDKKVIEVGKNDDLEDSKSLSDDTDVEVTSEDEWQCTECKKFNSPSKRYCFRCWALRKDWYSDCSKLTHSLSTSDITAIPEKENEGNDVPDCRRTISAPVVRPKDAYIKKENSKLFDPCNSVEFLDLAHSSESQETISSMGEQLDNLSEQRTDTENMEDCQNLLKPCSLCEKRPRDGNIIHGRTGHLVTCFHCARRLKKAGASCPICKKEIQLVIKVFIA
Target sequence (Q00987 whole entry, looked up): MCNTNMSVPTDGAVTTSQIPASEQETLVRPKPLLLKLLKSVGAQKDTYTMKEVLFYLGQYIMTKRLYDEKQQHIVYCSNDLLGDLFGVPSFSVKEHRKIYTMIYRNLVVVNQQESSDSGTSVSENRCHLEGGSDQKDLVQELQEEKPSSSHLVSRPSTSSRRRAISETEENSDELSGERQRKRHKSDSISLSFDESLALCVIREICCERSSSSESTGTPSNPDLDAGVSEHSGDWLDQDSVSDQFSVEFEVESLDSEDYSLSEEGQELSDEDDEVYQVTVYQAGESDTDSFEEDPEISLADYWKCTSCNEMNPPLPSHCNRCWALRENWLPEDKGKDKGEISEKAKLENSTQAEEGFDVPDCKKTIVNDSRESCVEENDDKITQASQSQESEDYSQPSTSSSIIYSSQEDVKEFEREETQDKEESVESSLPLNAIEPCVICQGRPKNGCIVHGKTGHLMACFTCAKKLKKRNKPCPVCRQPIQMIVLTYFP
Jurkat NFkB inh: inhibitors of induced NF-kB luciferase reporter, primary screen, TCR NF-kB activation inhibitor project, cell-based, luminescence, uHTS. inhibition, % at 4 µM. Jurkat, PMA/ionomycin-induced NF-kB luciferase reporter. hit rate 0.53% among 330,000. AID 435003, 2010; in the data active = inhibition above about 50%
A number is an active result; 0 = inactive; ? = inconclusive; - = not tested or not shown. The list is not random: actives were taken first. Their share in the collection is about 4.5%.

SMILES	Gli-Sufu antag	697 NFkB inh	aSyn UTR inh	CSC inhib	Mdm2-MdmX inh	Jurkat NFkB inh
Cc1nc(-c2ccccc2)sc1C(=O)/C=C/c1ccc(Cl)cc1	0	0	0	94	0	0
CCOc1cccc2sc(N(CCCN(C)C)C(=O)c3ccc(S(=O)(=O)N(C)c4ccccc4)cc3)nc12	0	0	0	-	0	0
N#Cc1c(C(F)(F)F)cc(-c2cccs2)nc1SCc1cccnc1	0	0	0	-	0	0
O=C(O)CN1C(=O)/C(=C\c2cc(Br)ccc2OCc2ccc(Cl)cc2Cl)SC1=S	0	0	0	108.5	0	0
COC1C=CC=C(C)C(=O)NC2=CC(=O)C(N)=C(CC(C)CC(OC)C(O)C(C)C=C(C)C1OC(N)=O)C2=O (stereo not drawn)	69	-	-	-	-	-
COCC(C)NC(=O)NC1(C(F)(F)F)Oc2ccc(Cl)cc2O1 (stereo not drawn)	0	0	0	80	0	0
CC(=O)c1c(C)oc2c1C(=O)c1ccccc1C2=O	0	-	0	82.6	-	-
CCc1ccccc1N/C(=N\S(=O)(=O)c1ccccc1)C(F)(F)F	0	0	0	0	0	0
Cc1ccc(C)c2[nH]c(=O)c(CCNC(=O)C(C)(C)C)cc12	0	0	0	0	0	0
COc1ccc(-c2sc3ccc(N4CCOCC4)cc3c2C#CC(C)(C)O)cc1	0	0	-	87.1	0	0
O=C(CC(=O)c1ccccc1)Nc1ccc(Cl)cc1	0	0	0	0	0	0
N#C/C(=C(/O)COc1ccc(Cl)cc1)c1nc2ccccc2s1	0	0	0	98.9	0	0
CC(NC(=O)c1ccccc1Cl)C1CC2CCC1C2 (stereo not drawn)	0	0	0	0	0	0
O=c1cc(NS(=O)(=O)c2ccccc2)nc(SCc2ccc(Cl)cc2)[nH]1	0	-	-	88.0	-	-
O=C1NC[C@@H](Cc2cccc3ccccc23)N(CCCCC2CCCCC2)C1=O	0	0	0	87.6	0	0
CCOc1cc(/C=C\c2[nH]c(=O)[nH]c(=O)c2[N+](=O)[O-])ccc1OC(C)CC (stereo not drawn)	0	0	0	77.8	0	0
O=C(/C=C/c1ccccc1Cl)c1ccccc(=O)c1O	0	-	0	107.7	-	-
O=[N+]([O-])c1cccc(CP(=O)(c2ccccc2)c2ccccc2)c1	0	0	-	0	0	0
O=C1C=C(c2ccc(Cl)c(C(F)(F)F)c2)C[C@@H](c2ccc(Cl)cc2)C1	0	0	-	116	0	0
Cc1cccc(C(=O)Nc2nnc(Cc3ccccc3)s2)c1	0	0	0	0	0	0
COc1ccc(C(=O)/C=C/C(=O)N(CC(=O)NC2CCCCC2)Cc2ccccc2OC)c(O)c1	0	-	0	-	-	-
COc1cccc(-n2c(SCc3cc(=O)oc4cc(O)c(O)cc34)nc3ccccc3c2=O)c1	0	-	0	99.8	-	-
COc1ccc(-c2nc3ccc([N+](=O)[O-])cc3[nH]2)cc1	0	-	0	0	-	-
COc1ccccc1CN1C(=NC(=O)C2CCCCC2)SC2CS(=O)(=O)CC21 (stereo not drawn)	0	0	0	0	0	0
O=[N+]([O-])c1ccc(S(=O)(=O)NCCc2cn3ccccc3n2)cc1	0	0	0	0	0	0
SMILES	Gli-Sufu antag	697 NFkB inh	aSyn UTR inh	CSC inhib	Mdm2-MdmX inh	Jurkat NFkB inh
COc1ccc(/C=N/NC(=O)CCC(=O)Nc2ccccc2)cc1OC	0	0	0	0	0	0
CC(=O)NC1=C(C#N)C(c2ccccc2)c2c(ccc3ccccc23)O1 (stereo not drawn)	0	0	0	78	0	0
O=C(Cc1cccs1)N1CCN(S(=O)(=O)c2ccc(Cl)c(C(F)(F)F)c2)CC1	0	0	-	0	0	0
CCOC(=O)C1CCN(C(=O)CCc2c(C)nc3cc(-c4ccccc4)nn3c2C)CC1	0	0	66	0	0	0
CCOc1cccc(/C=C/c2ccc3cccc(O)c3n2)c1OC	0	0	0	?	0	0
Cc1[nH]c2ccccc2c1C1=CC(=O)C=CC1=O	0	-	-	-	-	-
COc1ccc(C=O)cc1Cn1ccnc1C	0	0	0	0	0	0
